# Many of the other results were omitted from the sample, so hits are more common in it than they were.
# Dicer processing: inhibitors of Dicer pre-microRNA processing, primary screen, biochemical, cat-ELCCA, chemiluminescence. AID 1347074, 2019. hit rate 6% among 47,000. Endoribonuclease Dicer (Homo sapiens), Q9UPY3. z-score at 25 µM. cat-ELCCA pre-miR-21 Dicer processing; hits give high values; in the data active means z-score above about 3, passing the limit was not always enough;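 further: plate controls were vehicle for no effect and no enzyme for full effect; higher signal means more uncleaved substrate so more Dicer inhibition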
# * = called active by the depositor.
SMILES,Dicer processing
CCOC(=O)c1c(C)n(-c2cccc(Br)c2)c2ccc(O)cc12,6.5*
O=S(=O)(c1ccc(-c2nc3ccccc3s2)cc1)N1CCc2ccccc21,0.45
CCOC(=O)c1cc(C#N)c(N2CCN(C(=O)c3ccc(Cl)cc3)CC2)nc1C(F)(F)F,-1.5
Cc1ccc(OCC(O)CN2C(=O)NC(C)(C)C2=O)cc1C (configuration not stated),0.02
Cc1ccc(S(=O)(=O)NC(=O)NCCNc2ncc(C(F)(F)F)cc2Cl)cc1,-1.6
CC(C)c1ccc(N2C(=O)/C(=C/N(C)C)SC2=S)cc1,0.36
COCCOC(=O)c1c(C)oc2ccc(OCC(=O)c3ccc(Br)cc3)cc12,-0.46
Cn1cnc2cc(NCc3ccco3)ccc21,4.9*
Cc1ccnc(Nc2nc(-c3c(C)nc4cc(C)ccn34)cs2)c1,5.6*
CNC(=S)N/N=C/c1c(O)ccc2ccccc12,0.57
N#CC(C(=O)c1ccccc1Cl)=C1SCCCS1,-0.64
CCC(C)NC(=O)CN1C(=O)NC2NC(=O)NC21 (configuration not stated),4.5*
O=S(=O)(NNC(=S)Nc1ccccc1F)c1ccc(Cl)cc1,0.15
COc1ccc(OC)c(NC(=O)C(=O)NN)c1,-1.4
Cc1ccc(C(=O)Nc2cnc3ccc(C)cn3c2=O)cc1,-0.6
O=[N+]([O-])c1cc(Cl)c(-n2cccc2)c(Cl)c1,-0.2
C=CCSc1nnc2sc3ccccc3n12,0.61
CCc1ccc(C(=O)/C=C/Sc2nc3ccc(C)cc3[nH]2)cc1,0.92
CCOc1ccc(C2C(C(=O)OC(C)C)=C(C)NC3=C2C(=O)CC(c2ccccc2)C3)cc1OC (configuration not stated),1.5
Cc1ccccc1C(=O)Cc1ccc(C(N)=O)cc1,-0.31
O=C(NNc1cc(Cl)ccc1Cl)C1CCCS1 (configuration not stated),1.6
CC1CCc2c(sc3nnn(CC(N)=O)c(=O)c23)C1 (configuration not stated),6.4*
Cc1onc(-c2ccccc2)c1C(=O)n1cccc1,-0.05
CCOC(=O)c1cnn(-c2ccccc2)c1NC(=O)CN1CCN(c2ccccc2)CC1,-0.25
CSc1nc2c(c(=O)n1C1CCOC(C)(C)C1)C1(CCCC1)Cc1ccccc1-2 (configuration not stated),1.8
SMILES,Dicer processing
Cc1cc(OC(=O)c2c(-c3ccccc3)noc2C)c2cc(F)ccc2n1,1.9
Cc1ccsc1/C=C/c1ccnc(SCc2c(Cl)cccc2Cl)n1,0.09
O=C(Nc1ccccc1)c1cncc(C#Cc2ccccc2)c1,-0.23
O=C(Oc1ccc2oc(=O)sc2c1)c1ccccc1Cl,7.2*
Cc1ncc(-c2nnnn2-c2ccc(Cl)cc2)c(-c2ccccc2)n1,-0.93
O=S(=O)(Nc1ccc(OCc2ccccc2)cc1)c1ccc2c(c1)OCCO2,3.4*
CC(C)(C)c1cc(C2=NNC(O)(C(F)(F)F)C2)c2c(c1)C(C)(C)CC2 (configuration not stated),-4
O=C1C2C3C=CC(C3)C2C(=O)N1c1ccc(Cc2ccc(N3C(=O)C4C5C=CC(C5)C4C3=O)cc2)cc1 (configuration not stated),0.54
Cc1ccc([N+](=O)[O-])cc1S(=O)(=O)Nc1ccc2c(c1)OCO2,-0.63
O=S(=O)(Cc1ccccc1)C1CCCCC1O (configuration not stated),3.1*
O=C1CC(SCc2ccc(Cl)cc2)C(=O)N1c1ccccc1 (configuration not stated),-5.8
Oc1ccc2ccccc2c1C1Nc2cccc3cccc1c23 (configuration not stated),-2.6
CSc1ccc(CN2CCN(S(=O)(=O)c3ccccc3)CC2)cc1,2.4
CC(C)c1ccc(NCN2C(=O)c3ccccc3C2=O)cc1,2.8
CCCCCCSC1=C(C#N)C(c2cccc(Cl)c2)CC(=O)N1 (configuration not stated),-1.2
CSc1ccc(C2C(C(=O)OCCOc3ccccc3)=C(C)NC3=C2C(=O)CC(C)(C)C3)cc1 (configuration not stated),2.9
CC1CCN(C(=O)Cn2cc(C(=O)C3CC3)c3ccccc32)CC1,5.1*
COc1cccc(-c2nnc(SCc3ccccc3C)o2)c1,-1.1
O=C(O)c1ccc2nc(-c3cccc(-c4nc5ccc(C(=O)O)cc5[nH]4)c3)[nH]c2c1,-0.63
CC(C)(CO)Nc1ccc(C(F)(F)F)cc1[N+](=O)[O-],-0.21
CC(C)(C)NC(=S)Nc1ccccc1C(F)(F)F,-0.62
CCc1sc(C(C)(C)C)cc1NC(=O)c1ccccc1,-1.2
O=[N+]([O-])c1csc(C2Nc3ccccc3N2)c1,-0.88
CN(C)Cc1c(O)ccc2ccccc12,5.3*
Cc1ccc2c(c1)-c1cc(C)nn1C(c1ccc(N(C)C)cc1)N2 (configuration not stated),6.8*
SMILES,Dicer processing
Cc1cc2n(n1)C(c1cccs1)Nc1c(C)cccc1-2 (configuration not stated),1.4
CS(=O)(=O)/C(C#N)=C/Nc1cccnc1,-1.4
Cc1ccccc1C1=NC(C(F)(F)F)(C(F)(F)F)N=C(N2CCOCC2)O1,-0.79
COc1cc(C2Nc3ccc(C(=O)c4ccccc4)cc3NC3=C2C(=O)CC(C)(C)C3)ccc1O (configuration not stated),0.14
O=C(c1ccc(F)cc1)C(C(=O)N1CCN(C/C=C/c2ccccc2)CC1)n1ccccc1=O (configuration not stated),-0.72
CSc1ccccc1NC1=NS(=O)(=O)c2ccccc21,-0.02
CC1=CC(C)C2(CO)COC(c3ccc(O)cc3)C1C2C (configuration not stated),3.9*
COc1cc(C2N=C(N)Nc3nc4ccccc4n32)ccc1O (configuration not stated),5.9*
COc1ccc(OC)c(C(=O)c2coc3ccc(O)c(CN(C)C)c23)c1,0.83
Cc1ccc(S(=O)(=O)NC(=O)Nc2nc(-c3ccc(C)c(Cl)c3)c(C)s2)cc1,-1.6
O=C(NCc1ccc(S(=O)(=O)Nc2ccc3c(c2)OCCO3)s1)c1ccccc1,3.2*
CS(=O)(=O)c1ccc2nc(NC(=O)Cc3ccc(Br)cc3)sc2c1,5.3*
CCOc1ccc(-c2nn3c(-c4ccccc4Cl)nnc3s2)cc1,1.3
CC1(C)CC(=O)C2=C(C1)Nc1cc3c(cc1C2c1ccc(F)cc1)OCO3 (configuration not stated),1.8
CCO/C=C1\C(=O)N(c2ccc(C)cc2)C(=O)c2cc(OC)ccc21,0.4
O=C(CSc1nc2ccccc2s1)N1CCc2ccccc21,1.4
NC(=O)c1c(NC(=O)c2ccc(F)cc2)sc2c1CCCC2,-0.42
Cc1cccc(NCN2C(=O)c3ccccc3C2=O)c1C,5.1
O=C(O)COc1ccc2c(c1)oc(=O)c1ccccc12,0.04
C=CC[n+]1ccc(/C=C2\Sc3ccccc3N2C)c2ccccc21,0.83
O=C1CCC(c2ccccc2)C(O)=C1C=Nc1ccc(Cl)cc1 (configuration not stated),1.6

# Screening data deposited in PubChem by Center for Chemical Genomics, University of Michigan.
